Only some compounds are listed: those with a hit (about 19% of all), similar ones and a draw of the others.
IL-1B inflam inh = blocks inflammasome-driven IL-1 beta release. THP-1 LPS/ATP IL-1B secretion, AlphaLISA, 16 h; stronger effect = lower value. 360,000 compounds, 4.7% hits. activity change, % at 57.5 µM; in the data active means activity change below about -50%; inconclusive means mostly about -30% to -49%
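Secreted IL-1B measured by AlphaLISA bead assay after 16 h compound exposure of THP-1 cells; compounds (final up to 57.5 uM) added 1 h before LPS (250 ng/mL) and ATP (1.25 mM) stimulation; lower signal means less secretion.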
TDP1 cell CPT = growth inhibition of DT40 Tdp1-/-;hTDP1 cells with camptothecin (screen for TDP1 inhibitors); chicken DT40 Tdp1-/-;hTDP1 cells + 20 nM CPT, ATP luminescence, 48 h; Potency, µM (top dose mostly 46.2 µM), hits mostly inhibitors; 420,000 compounds, 12% hits; AID 686979; further: nearly all actives have a fitted effect of over 55% in size
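Chicken DT40 Tdp1-/- cells complemented with human TDP1, 400 cells/well, exposed to compounds plus 20 nM camptothecin for at least 48 h at 37 C; viability read as ATP content by CellTiter-Glo luminescence.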
HT1080-NT tox = kills 2HG-producing HT-1080-NT fibrosarcoma cells; HT-1080-NT fibrosarcoma viability, CellTiter-Glo ATP luminescence, 48 h; Potency, µM (doses to about 46.1 µM), actives largely listed as cytotoxic; 360,000 compounds, 1.6% hits;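 further: NT is the 2HG producing partner of a matched IDH1 knockdown line; nearly all actives have a fitted effect of over 55% in size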
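Luminescent CellTiter-Glo readout after 48 hours of compound exposure at 37 degrees C defined viability of HT-1080-NT cells. Activity was normalized to DMSO wells and cell-free media wells; concentration-response curves were fitted and assigned curve classes.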
DT40 TDP1 no CPT = qHTS for Inhibitors of human tyrosyl-DNA phosphodiesterase 1 (TDP1): qHTS in cells in absence of CPT | DT40 Tdp1-/- hTDP1 cells, no CPT, ATP luminescence, 48 h | Potency, µM (top dose mostly 46.2 µM), most hits filed as inhibitors | 420,000 compounds, 15% hits; further: nearly all actives have a fitted effect of over 55% in size
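Readout: luminescence from CellTiter-Glo after 30 min in the dark at RT. Cells: DT40 Tdp1-/- with stable hTDP1, 400/well. Exposure: compounds alone, ≥48 hr, 37 °C.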
HT1080 IDH1KD tx = toxicity to HT-1080 IDH1 knockdown cells (counter line); HT-1080 IDH1 knockdown viability, ATP luminescence, 48 h; Potency, µM (titrated, usually from 46.1 µM), usual class: cytotoxic; 360,000 compounds, 2% hits; AID 686971
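Cytotoxicity counter-line: IDH1KD HT-1080, 48 h, CellTiter-Glo. Curves classed by r2, magnitude and activity.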
Large screens that a line does not name were inactive. Unless noted, the call rests on the fitted dose curve; in most records, active means well fitted curve in the direction sought with a large enough effect; inconclusive means small, poorly fitted or top-dose-only effect, or another doubt; inactive means no such curve, though single readings can be large; an effect the other way counts as inactive or inconclusive.

Cc1cc(C)cc(CC(Cc2nc3ccccc3[nH]2)c2nc3ccccc3[nH]2)c1 (stereo unspecified)	IL-1B inflam inh -69.3, TDP1 cell CPT inconclusive, HT1080-NT tox 18.4µM, DT40 TDP1 no CPT 25.9µM, HT1080 IDH1KD tx inconclusive
O=C(Cc1ccc(Cl)cc1)Nc1ccc2oc(-c3ccccc3)nc2c1	DT40 TDP1 no CPT inconclusive (no result: IL-1B inflam inh, HT1080-NT tox, HT1080 IDH1KD tx)
COC(=O)N1CCC2(CCN(Cc3cc(C(F)(F)F)cc(C(F)(F)F)c3)CC2)CC1	TDP1 cell CPT inconclusive, DT40 TDP1 no CPT 15µM (no result: IL-1B inflam inh, HT1080-NT tox, HT1080 IDH1KD tx)
CSc1ccc(C(=O)C2CCCN(C(=O)c3ccc4c(c3)no[n+]4[O-])C2)cc1 (stereo unspecified)	IL-1B inflam inh -67, TDP1 cell CPT inconclusive, DT40 TDP1 no CPT 13µM
Cc1ccc(NC(=O)C2CCN(S(=O)(=O)c3ccc4c(c3)CC(C)N4C(=O)C3CCC3)CC2)nc1 (stereo unspecified)	IL-1B inflam inh -81.1, TDP1 cell CPT 16.4µM, DT40 TDP1 no CPT inconclusive, HT1080 IDH1KD tx inconclusive
COc1ccc(N2C(N)=NC(N)=NC23CCCC3)cc1	TDP1 cell CPT inconclusive, DT40 TDP1 no CPT 1.5µM
Fc1ccc(C(c2nnnn2Cc2cccs2)N2CCN(C3CCCCC3)CC2)cc1 (stereo unspecified)	IL-1B inflam inh inconclusive, TDP1 cell CPT inconclusive, DT40 TDP1 no CPT 21µM
CCCCCCCCCCCCCCCCOCC(CO)OC(C)=O (stereo unspecified)	none (no result: IL-1B inflam inh, HT1080-NT tox, HT1080 IDH1KD tx)
Cc1cc(Cl)ccc1OCC(=O)NNC(=O)c1cccnc1	none
CCOc1ccc(NC(=O)c2oc3ccccc3c2NC(=O)C(C)Oc2ccccc2)cc1 (stereo unspecified)	TDP1 cell CPT inconclusive, DT40 TDP1 no CPT 21µM (no result: IL-1B inflam inh, HT1080-NT tox, HT1080 IDH1KD tx)
O=C(Cc1ccc([N+](=O)[O-])cc1)Oc1ccccc1	none
O=C(c1c[nH]c(C(=O)C(Cl)(Cl)Cl)c1)c1ccc(F)cc1F	TDP1 cell CPT inconclusive, DT40 TDP1 no CPT 13µM
CC1CCN(S(=O)(=O)c2nnc(NC(=O)c3cccc(Cl)c3)s2)CC1	TDP1 cell CPT 13µM, DT40 TDP1 no CPT 21µM
Fc1cccc(Nc2nc(N3CCOCC3)nc(N3CCOCC3)n2)c1	IL-1B inflam inh inconclusive, TDP1 cell CPT 18µM
COc1cc2c(cc1OC)C(c1cc(Br)ccc1F)N(C(=O)CCl)CC2 (stereo unspecified)	IL-1B inflam inh -71, TDP1 cell CPT 1.5µM, HT1080-NT tox 21µM, DT40 TDP1 no CPT 1.6µM, HT1080 IDH1KD tx 21µM
CCOC(=O)c1[nH]c(C)c(CCC(=O)NC(C)c2ccccc2)c1C (stereo unspecified)	none (no result: IL-1B inflam inh, HT1080-NT tox, HT1080 IDH1KD tx)
Cc1ccc(C(=O)Nc2cccc(-c3nc(CNC(=O)C4CCCCC4)c(C)o3)c2)s1	none (no result: IL-1B inflam inh, HT1080-NT tox, HT1080 IDH1KD tx)
CCC(=O)Nc1nc(C)c(-c2csc(Nc3ccccn3)n2)s1	IL-1B inflam inh -96, TDP1 cell CPT inconclusive, HT1080-NT tox inconclusive, DT40 TDP1 no CPT inconclusive, HT1080 IDH1KD tx inconclusive
Cc1onc(-c2ccccc2Cl)c1C(N)=O	none
C#CCOCCOCCOCCNc1nc(N2CCN(C(=O)C([C@@H](C)CC)n3cc(C(N)COC(=O)C(F)(F)F)nn3)CC2)nc(N2CCN(C(=O)[C@H](CCCCN)n3cc(C(N)[C@H](C)CC)nn3)CC2)n1 (stereo partly specified)	none
CCCCOc1ccc(C(C)NC(=O)C2CCCN(S(=O)(=O)CCC)C2)cc1 (stereo unspecified)	TDP1 cell CPT 12µM, DT40 TDP1 no CPT 16µM
COC(=O)N1CCC2(CCCN(Cc3ccc(C#N)cc3)C2)CC1	DT40 TDP1 no CPT inconclusive (no result: IL-1B inflam inh, HT1080-NT tox, HT1080 IDH1KD tx)
COc1cccc(/C=C2\SC(=S)N(CCC(=O)N3CCCCC3CCO)C2=O)c1 (stereo unspecified)	IL-1B inflam inh inconclusive, TDP1 cell CPT 13µM, DT40 TDP1 no CPT 18µM
C[C@@H]1CCC2[C@](C)(CO)[C@@H](O)CC[C@]2(C)[C@]12CCC(CO)(CCO)O2 (stereo partly specified)	none (no result: IL-1B inflam inh, HT1080-NT tox, HT1080 IDH1KD tx)
Cn1c2c(c(=O)n(C)c1=O)C(C(F)(F)F)(C(F)(F)F)N=C(c1ccc(Cl)cc1)N2	TDP1 cell CPT 0.92µM, HT1080-NT tox inconclusive, DT40 TDP1 no CPT 1.3µM, HT1080 IDH1KD tx 7.31µM
CN(CC(=O)Nc1cccc(F)c1)C(=O)c1ccc(N2CCCCC2)c([N+](=O)[O-])c1	TDP1 cell CPT 16.4µM, HT1080-NT tox inconclusive, DT40 TDP1 no CPT 14.6µM
Cc1cccc(NNC(=S)Nc2c(C)cccc2C)c1	IL-1B inflam inh -102.0, TDP1 cell CPT inconclusive, HT1080-NT tox inconclusive, DT40 TDP1 no CPT inconclusive, HT1080 IDH1KD tx inconclusive
CC1=CC(=NOC(=O)/C=C/c2ccccc2)C=C(C)C1=O	IL-1B inflam inh -64.7, TDP1 cell CPT 20.6µM, HT1080-NT tox inconclusive, DT40 TDP1 no CPT 13µM, HT1080 IDH1KD tx inconclusive
CCOC(=O)c1nnc(-c2ccccc2)nc1Oc1ccc(Cl)cc1	IL-1B inflam inh -71, TDP1 cell CPT 21µM, HT1080-NT tox inconclusive, DT40 TDP1 no CPT 16µM, HT1080 IDH1KD tx inconclusive
COc1ccc(-c2noc(-c3ccc(NC4CCCCC4)c([N+](=O)[O-])c3)n2)cc1OC	TDP1 cell CPT 20.6µM, DT40 TDP1 no CPT inconclusive (no result: IL-1B inflam inh, HT1080-NT tox, HT1080 IDH1KD tx)
O=C(NCCCNC(=O)c1cc(Cl)ccc1Cl)c1ccco1	none
COc1cccc(CNC(=O)N2CCc3c(sc4c3CCCC4)C2c2ccc(F)cc2)c1 (stereo unspecified)	TDP1 cell CPT inconclusive, DT40 TDP1 no CPT 15µM (no result: IL-1B inflam inh, HT1080-NT tox, HT1080 IDH1KD tx)
COc1ccc(CNc2cccc3[nH]c(C(F)(F)F)nc23)cc1	IL-1B inflam inh -71, TDP1 cell CPT inconclusive, HT1080-NT tox inconclusive, DT40 TDP1 no CPT inconclusive, HT1080 IDH1KD tx inconclusive
CC1(C(=O)NS(=O)(=O)c2ccc(Br)cc2)CCN1C(=O)C1CCCCC1 (stereo unspecified)	none
COc1ccc(S(=O)(=O)N2CCCCCC2)cc1C(=O)N1CCN(c2ccc(F)cc2)CC1	IL-1B inflam inh inconclusive, TDP1 cell CPT inconclusive, DT40 TDP1 no CPT 20.6µM
Cc1ccc(S(=O)(=O)N(C)C)cc1NC(=O)C1CCCN(C(=O)c2ccc(Cl)cc2)C1 (stereo unspecified)	TDP1 cell CPT inconclusive, DT40 TDP1 no CPT inconclusive
CCOc1cc(-c2sc(Nc3ccc(CC)cc3)n[n+]2-c2ccccc2)ccc1OC	TDP1 cell CPT 16µM, DT40 TDP1 no CPT 18µM
CCc1nc2ccc(C(=O)Nc3cccc(OCC(=O)N(C)C)c3)cn2c1N(C)Cc1ccc(OC)cc1	TDP1 cell CPT 23µM, HT1080-NT tox inconclusive, DT40 TDP1 no CPT 18µM
COc1cc(OC)cc(-c2cc3cc4c(cc3cn2)OCO4)c1	TDP1 cell CPT 0.651µM, HT1080-NT tox 0.92µM, DT40 TDP1 no CPT 0.517µM, HT1080 IDH1KD tx 0.581µM
CNC(=O)Cn1c(C)cc(=O)c2cccc(OC)c21	none
COc1ccc(NCC(=O)N/N=C/c2cc([N+](=O)[O-])ccc2N2CCCC2)cc1	IL-1B inflam inh inconclusive, TDP1 cell CPT 21µM, DT40 TDP1 no CPT inconclusive
Cc1ccc(S(=O)(=O)N2[C@H](CC(=O)OCc3ccccc3)OC[C@@H]2C)cc1	DT40 TDP1 no CPT inconclusive
C/C(Cc1ccccc1)=N\NC(=O)CNC(=O)c1ccc(C(C)(C)C)cc1	none
O=C(Nc1ccc(Cl)cc1)C(NS(=O)(=O)c1cccs1)c1ccccc1 (stereo unspecified)	DT40 TDP1 no CPT inconclusive (no result: IL-1B inflam inh, HT1080-NT tox, HT1080 IDH1KD tx)
Fc1ccccc1N1CCN(Cc2nnc(-c3ccc4c(c3)OCO4)o2)CC1	TDP1 cell CPT inconclusive (no result: IL-1B inflam inh, HT1080-NT tox, HT1080 IDH1KD tx)
C=CCOc1ccc(/C=C2\SC(N3CCCCC3)=NC2=O)cc1	TDP1 cell CPT inconclusive, DT40 TDP1 no CPT inconclusive
Cn1cccc1C(=O)N1CCC[C@@]2(CCN(c3ccncc3)C2)C1	none (no result: IL-1B inflam inh, HT1080-NT tox, HT1080 IDH1KD tx)
CCCCCC(=O)N1C[C@H](O)[C@@H](n2cc(-c3ccc(F)cc3)nn2)C[C@@H]1c1ccc(Cl)cc1	IL-1B inflam inh inconclusive, TDP1 cell CPT 18.4µM, HT1080-NT tox inconclusive, DT40 TDP1 no CPT 18.4µM, HT1080 IDH1KD tx inconclusive
